# AGP1-GFP MLPCN = modulators of AGP1-GFP expression in yeast TOR pathway, primary screen, cell-based, multiplex flow cytometry, S. cerevisiae, MLPCN library. 0.02% of 320,000 active. 3 h; GFP as percent of DMSO wells. GFP response vs DMSO, % at 10 µM;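 active means GFP response relative to DMSO above a set limit, near screen average plus 3 SD, cut at about 150% in these data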;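 further: median GFP channel fluorescence of the gated AGP1 strain per well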
# CIT2 TOR yeast = modulators of CIT2-GFP expression in yeast, primary screen, S. cerevisiae, GFP fusion, multiplex flow cytometry, MLPCN library | S. cerevisiae CIT2-GFP strain, 3 h; 100 means same as DMSO wells | GFP response vs DMSO, % at 10 µM | 0.065% of 320,000 active | AID 2029, 2009;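 active means GFP response relative to DMSO above a set limit, near the screen mean plus 3 SD, cut at about 150% in these data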;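 further: ratio of well median GFP fluorescence to mean of DMSO wells on the plate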
# LAP4 TOR yeast = modulators of LAP4-GFP expression in yeast, primary screen, S. cerevisiae, multiplex flow cytometry, MLPCN library. 0.34% of 320,000 active. GFP response vs DMSO, % at 10 µM. 3 h; median GFP as percent of DMSO wells. AID 2023, 2009;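 active means GFP response vs DMSO above a set limit, about the screen mean plus 3 SD, cut at about 150% in these data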
# MEP2 TOR yeast = modulators of MEP2-GFP levels in yeast, primary screen, S. cerevisiae, multiplex flow cytometry, MLPCN library | S. cerevisiae MEP2-GFP strain, 3 h; 100% = DMSO control level | GFP response vs DMSO, % at 10 µM | 0.51% of 330,000 active | AID 2016, 2009;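 active means GFP response versus DMSO above a set limit, roughly screen mean plus 3 SD, cut at about 180% in these data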;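 further: median GFP fluorescence of the barcode-gated MEP2-GFP cells per well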
# RPL19A TOR yeast = RPL19A-GFP expression modulators in yeast, primary screen, cell-based, S. cerevisiae, multiplex flow cytometry, MLPCN. S. cerevisiae RPL19A-GFP strain, 3 h; stronger effect = lower value. percent response vs DMSO, % at 10 µM. 0.3% of 330,000 active. AID 2025, 2009;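 active means percent response vs DMSO below 50%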;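 further: median channel GFP fluorescence of the barcoded RPL19A-GFP strain; ratio of sample median GFP to plate DMSO average so 100% = DMSO; lower means less RPL19A-GFP as with rapamycin TOR inhibition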
# LAP4 cherry2 = LAP4-GFP expression modulators in yeast, confirmation, cell-based, second cherry pick, flow cytometry; shares compounds with LAP4 TOR yeast; S. cerevisiae LAP4-GFP strain, 3 h; GFP response vs DMSO, % at 10 µM; 20% of 590 active; AID 2621, 2010;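 active means GFP signal as percent of the solvent control above about 150%, meaning raised reporter expression, limit read from the data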;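 further: ratio of well median GFP fluorescence to plate DMSO mean so 100% = DMSO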
# MEP2-GFP pick2 = modulators of MEP2-GFP levels in yeast, confirmation, S. cerevisiae, flow cytometry GFP, second cherry picks; S. cerevisiae MEP2-GFP strain, 3 h; 10% of 590 active; shares compounds with LAP4 TOR yeast; AID 2622, 2010; GFP response vs DMSO, % at 10 µM;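 active means GFP signal above 150% of the solvent control wells, that is a rise of more than half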;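 further: median channel GFP fluorescence of all gated yeast cells per well; ratio of median GFP to plate DMSO average so 100% = DMSO level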
# RPL19A GFP CP2 = RPL19A-GFP modulators in TOR pathway yeast, confirmation, cell-based, S. cerevisiae, flow cytometry, second cherry pick | S. cerevisiae RPL19A-GFP strain, 3 h; stronger effect = lower value; 100% means same as DMSO wells | 3% of 590 active | AID 2623, 2010 | shares compounds with LAP4 TOR yeast | GFP response vs DMSO, % at 10 µM;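 active means under 65% GFP response relative to DMSO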;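 further: median GFP channel fluorescence per well over the all cells gate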
# CIT2 GFP CP2 = modulators of CIT2-GFP expression in yeast, confirmation, flow cytometry, second cherry pick, single plex. shares compounds with LAP4 TOR yeast. S. cerevisiae CIT2-GFP strain, 3 h; DMSO control wells read 100%. GFP response vs DMSO, % at 10 µM. 8% of 590 active. AID 2624, 2010;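 active means GFP response vs DMSO above about 150%, limit read from the data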;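 further: median green fluorescence per well over all gated yeast cells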
# AGP1 GFP CP2 = AGP1-GFP expression modulators, hit retest, confirmation, cell-based, flow cytometry, S. cerevisiae, cherry pick set 2; percent response vs DMSO, % at 10 µM; S. cerevisiae AGP1-GFP strain, 3 h; AID 2643, 2010; 590 tested, under 10 active; shares compounds with LAP4 TOR yeast;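 active means over 150 percent of DMSO response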;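 further: median GFP channel fluorescence over all cells without mother daughter split; sample median GFP divided by mean DMSO control so 100% equals DMSO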
# s288c autofluor = compound autofluorescence in yeast s288c, dose response, artefact control for yeast TOR pathway GFP screen, s288c strain; shares compounds with LAP4 TOR yeast; S. cerevisiae s288c, 520 nm autofluorescence, flow cytometry, 3 h; stronger effect = higher value; zero means same as solvent-only cells; fluorescence change (kMESF span) at 33 µM; 610 tested, under 10 active; AID 2757, 2010;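 active means fluorescence span over the dose series, or activity score, above about 33, limit read from the data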
# s288c autofl DR = autofluorescence of compounds in yeast s288c, dose response, artefact control for yeast TOR pathway GFP screen, primary hits, KU SAR, s288c parental; AID 488829, 2010; fluorescence change (span) at 33 µM; shares compounds with LAP4 TOR yeast; 110 tested, under 10 active; S. cerevisiae s288c parental, compound autofluorescence, flow cytometry, 3 h;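 active means fluorescence change span, or the activity score built from it, above 25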
# TORC1 bypass gr = wild-type yeast growth inhibition sparing TORC1 bypass cells, mechanism study for yeast TOR pathway GFP screen, BY4741 wild type, TORC1 bypass strain; AID 504456, 2011; shares compounds with LAP4 TOR yeast; 120 tested, under 10 active; growth rating (0-3) at 30 µM; S. cerevisiae BY4741 spot growth rating, 48-72 h; stronger effect = lower value;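 active means growth rating at most 1 for wild type yeast while the TORC1 bypass strain still grows fully, rated 3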
# * = called active by the depositor; . = no result given; + = active, no number; [ ] = another dose, or the depositor's remark. This is a sample that favours compounds with a hit; in the whole collection about 0.92% have one here.
SMILES,AGP1-GFP MLPCN,CIT2 TOR yeast,LAP4 TOR yeast,MEP2 TOR yeast,RPL19A TOR yeast,LAP4 cherry2,MEP2-GFP pick2,RPL19A GFP CP2,CIT2 GFP CP2,AGP1 GFP CP2,s288c autofluor,others
CN(C)/C=C/C(=O)c1ccc(-c2ccc(Cl)cc2Cl)o1,21,85,83,160,58,159*,148,113,154*,87,0.8,
C/C(=N/NC(=O)c1ccc(C(C)(C)C)cc1)c1ccccn1,96,95,194*,104,99,.,.,.,.,.,0.82,
Cc1ccc(/C=N/Nc2nncc(-c3ccccc3)n2)o1,100,105,98,99,97,.,.,.,.,.,.,
CCOc1ccc(CCNC(=O)c2nnc(CS(=O)(=O)c3ccccc3)o2)cc1OCC,106,106,100,102,101,.,.,.,.,.,.,
Cc1ccc(S(=O)(=O)c2ccc([N+](=O)[O-])cn2)cc1,95,84,146,100,77,.,.,.,.,.,0.92,s288c autofl DR=0.57;TORC1 bypass gr=3
Cc1ccc(C(=O)Nc2ccc(NC(=O)c3ccco3)c(C)c2)cc1,95,90,112,102,101,.,.,.,.,.,.,
CCCCNC(=O)c1cc2c(-c3ccc(Cl)cc3)nn(C)c2s1,104,151*,157*,216*,105,103,105,100,99,98,.,
COc1ccc(C(C(=O)NC(C)(C)C)N(Cc2cccnc2)C(=O)CCC(=O)Nc2cc(C)on2)cc1 (stereo unspecified),106,102,101,102,102,.,.,.,.,.,.,
O=C(NCC1CCCO1)C1CCCN(S(=O)(=O)c2ccc(Br)cc2)C1 (stereo unspecified),104,102,102,105,104,.,.,.,.,.,.,
CC(C)(O)C#Cc1ccc(CN2CCN(C3CCCC3)C(CCO)C2)cc1 (stereo unspecified),110,89,169*,93,86,99,105,100,103,100,.,
CSc1cccc(NC(=O)C2CCCN(S(=O)(=O)c3ccc(F)cc3)C2)c1 (stereo unspecified),109,96,103,105,105,.,.,.,.,.,.,
CCCNC(=O)c1onc(CSc2ccc(Cl)cc2)c1C(=O)NC(C)C,110,101,173*,141,78,91,100,103,97,97,.,
CCOC(=O)c1c(C)[nH]c(C(=O)COC(=O)c2[nH]c(C)c(C(C)=O)c2C)c1C,108,113,110,107,103,.,.,.,.,.,.,
CNc1nc(N)c([N+](=O)[O-])c(Nc2cccc(F)c2)n1,134,274*[may fluoresce green],140,338*[may fluoresce green],73,141,+,79,350*,159*,-0.2,s288c autofl DR=0.07;TORC1 bypass gr=1*
COc1cccc2oc3ccc(C#Cc4ccccn4)cc3c(=O)c12,87,72,152*,92,99,105,93,94,104,100,.,
COc1ccc(C(C)=O)cc1COc1ccc(-n2cnnn2)cc1,101,104,107,102,100,.,.,.,.,.,.,
Cc1cc(C)c(S(=O)(=O)N2CCC(C(=O)NCc3ccc(Cl)cc3Cl)CC2)c(C)c1,114,78,151*,114,94,152*,113,101,120,107,0.2,
O=C(CN(C1CCCCC1)S(=O)(=O)c1ccc(Cl)cc1)N1CCOCC1,48,96,90,150,54,99,100,98,99,97,.,
CCOC(=O)c1c(C)oc2c1c(C(c1cccnc1)N1CCOCC1)c(O)c1ccccc12 (stereo unspecified),77,72,160*,85,80,.,.,.,.,.,2.1,s288c autofl DR=1.1;TORC1 bypass gr=3
COc1ccc(OC)c(CN2CCN(C(=O)c3cccc(S(=O)(=O)Nc4ccc(C)cc4)c3)CC2)c1,109,97,105,106,105,.,.,.,.,.,.,
CNc1nc(N)c([N+](=O)[O-])c(Nc2ccc(F)cc2)n1,.,.,.,.,.,.,.,.,.,.,.,s288c autofl DR=0.42;TORC1 bypass gr=3
Cc1cc(C)c(S(=O)(=O)ON2C(=O)c3ccccc3C2=O)cc1C,75,76,171*,109,70,.,.,.,.,.,2.2,
Nc1ccc(Br)c2c1C(=O)c1ccccc1C2=O,71,128,143,134,62,156*,113,80,126,94,0.1,
COc1ccc(OC)c(NC(=O)CSc2nnc(CNC(=O)c3cc(OC)c(OC)c(OC)c3)o2)c1,96,96,88,98,97,.,.,.,.,.,.,
CCCCn1c(N)c(N(CC(C)C)C(=O)C2=NN(c3ccccc3)C(=O)CC2)c(=O)[nH]c1=O,100,99,100,102,98,.,.,.,.,.,.,
O=C1CCCN2N=C(SCC(=O)N3CCCCC3)SC2=N1,61,97,92,143,58,99,102,100,97,101,.,
CN1C(=O)/C(=N\OC(=O)c2cccc3ccccc23)c2ccccc21,75,82,207*,106,92,.,.,.,.,.,0.4,
O=C(NC(=S)NNC(=O)c1ccccc1O)c1cccs1,96,91,91,100,110,.,.,.,.,.,.,

# Assay outcomes from PubChem BioAssay.
